As usually defined, the AC50 is the concentration at which the activity in the assay is half-maximal.

Hit rate of the full screen: of about 16,000 compounds, about 5,100 (32%) were called active. Inconclusive results (about 25%) are left out. Some of the results follow. Unmarked numbers belong to inactive results. Calls follow the shape of the dose curve; as a rule, active = well fitted curve in the direction sought with a large enough effect; inconclusive = small, poorly fitted or top-dose-only effect, or effect the other way; inactive = no such curve, though single readings can be large or run the other way.
% is scaled to controls: 0 for no effect and ±100 for the full control effect.

Sequence of Cytochrome P450 3A4 (Homo sapiens) (P08684 whole entry, looked up): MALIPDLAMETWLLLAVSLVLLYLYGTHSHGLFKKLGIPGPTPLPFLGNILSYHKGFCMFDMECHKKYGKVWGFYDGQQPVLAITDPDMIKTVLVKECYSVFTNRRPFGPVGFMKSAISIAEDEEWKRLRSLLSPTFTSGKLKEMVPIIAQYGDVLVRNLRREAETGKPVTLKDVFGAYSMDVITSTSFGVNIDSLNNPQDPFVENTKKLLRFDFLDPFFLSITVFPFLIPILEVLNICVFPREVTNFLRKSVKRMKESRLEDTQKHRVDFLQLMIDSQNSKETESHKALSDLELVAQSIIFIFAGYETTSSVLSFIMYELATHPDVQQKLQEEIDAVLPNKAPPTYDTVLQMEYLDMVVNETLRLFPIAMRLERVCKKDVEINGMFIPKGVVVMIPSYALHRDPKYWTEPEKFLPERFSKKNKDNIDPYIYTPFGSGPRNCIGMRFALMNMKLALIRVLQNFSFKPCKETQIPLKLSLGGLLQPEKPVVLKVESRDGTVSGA

This assay has as its target Cytochrome P450 3A4 (Homo sapiens) (UniProt P08684). Kind of assay: Cytochrome panel assay with activity outcomes. The conditions noted are these: recombinant CYP, pro-luciferin dealkylation, luminescence, p450-cyp3a4; series mostly up to 57.1 µM; activity, negative = inhibition: at the top concentration.
Take `O=C(O)c1c[nH]c2cc(OCc3ccccc3)ccc2c1=O`: the activity, negative = inhibition was -10.2% [at 11.4 µM]. Regarding `COc1ccc(-c2nsc3c(N4CCCCC4)ncnc23)cc1`, the “activity, negative = inhibition” value is 8.86%. On to `COC(=O)N1CCC2(CCN(Cc3ccccc3OC)CC2)CC1`, for which the “activity, negative = inhibition” value is -11.5%. Same read-out and setting: for `COCC(C)NCc1cccc([N+](=O)[O-])c1` (stereo not drawn) the value was -12%. On to `O=C1C(Cc2ccccc2)SC(=Nc2ccccc2)N1c1ccccc1` (stereo not drawn), for which the AC50 was 3.98 µM (active).

In the case of `Clc1ccccc1OCCCCN1CCCC1`, the “activity, negative = inhibition” value was -0.971%. Still for that read-out and setting: for `COC(=O)N1CCC2(CC1)CN(C(=O)Nc1ccc(OC)cc1)C2` the value was 2.58%.

Take `CC[C@H]1C2=C3C(CC[C@H]4C(OCc5ccc(F)cc5C(F)(F)F)OC[C@](C)([C@@H]34)N(C(=O)OC(C)(C)C)C2)C2COC(=O)OCC21` (stereo partly drawn): the AC50 is 20 µM (active).

For the molecule `O=C(c1cnccn1)N1CCC[C@@]2(CCN(c3cccc(-c4ccccc4)c3)C2)C1`, the AC50 is 3.98 µM (active). As for `Cc1cc(C)nc(Nc2n[nH]c(-c3cccc4ccccc34)n2)n1`, the AC50 was 14.1 µM (active). Turning to `Cc1noc(C)c1C(=O)N1CCC[C@@]2(CCN(Cc3ccccc3)C2)C1`, the AC50 is 12.6 µM (active).

Turning to `COCCN(C(=O)c1ccco1)c1nnc(-c2ccc(OC)cc2)s1`, the activity, negative = inhibition was -28.3% [at 2.29 µM]. As to `Cc1ccc(NC(=O)c2sc3ccccc3c2Cl)nc1`, the “activity, negative = inhibition” value is -27.9%.

On to `COc1ccccc1CNc1ncncc1-c1ccccc1OC`, for which the AC50 was 0.2 µM (active). As to `Nc1[nH]c(=O)nc2c1ncn2[C@H]1O[C@@H](CO)[C@@H](O)[C@@H]1O`, the activity, negative = inhibition is -8.49% [at 11.4 µM]. In the case of `COC(=O)c1ccc(NC(=O)c2ccccc2)o1`, the activity, negative = inhibition is -12.8% [at 2.29 µM].

As to `CN(C)CCCN1c2ccccc2Sc2cnccc21`, the AC50 was 1.58 µM (active). For `O=C(O)[C@@H]1CCCN1Cc1ccc2c(c1)OCO2`, the activity, negative = inhibition is -11.9% [at 11.4 µM].

For the molecule `Clc1ccccc1CSc1nnc(/C=C/c2ccccc2)o1`, the “activity, negative = inhibition” value is -23.3%. Turning to `CC(=O)N1CC2(CC2)CC1c1ccccc1` (stereo not drawn), the “activity, negative = inhibition” value is -21.7%. For the molecule `O=C(CN1CCN(S(=O)(=O)c2ccc(F)cc2)CC1)Nc1ccc2c(c1)OCO2`, the AC50 is 2 µM (active). `Cc1ccc(/C=C/c2nnc(-c3cccs3)o2)cc1`: the activity, negative = inhibition is 6.75% [at 2.29 µM]. On to `CN(C)CN1C(=O)S/C(=C2/C(=O)N(CN(C)C)c3ccccc32)C1=O`, for which the “activity, negative = inhibition” value is 4.92% [at 11.4 µM]. Turning to `CC1(C)Cc2c(sc3nc(SCC(=O)NCc4ccccc4)n(-c4ccccc4)c(=O)c23)CS1`, the AC50 is 3.55 µM (active). The same measure, in the same setting: the same measure for `Cn1c(C(F)(F)F)nc2c(=O)oc3ccccc3c21`: “inactive”. Take `CCCCCC(=O)N1CCCC(c2nc(-c3ccc(OC)cc3)no2)C1` (stereo not drawn): the AC50 is 7.08 µM (active). On to `Fc1cc(Br)ccc1NC(=S)NCCc1ccccc1`, for which the AC50 is 15.8 µM (active). Consider `CCc1cc2c(=O)[nH]cnc2s1`, for which the “activity, negative = inhibition” value was -7.75%. On to `CCN(C1CCCCC1)S(=O)(=O)c1ccc(S(=O)(=O)NCc2ccncc2)cc1`, for which the AC50 is 7.08 µM (active). Regarding `COc1ccc(OCc2nnc(SCC(=O)O)n2N)cc1`, the “activity, negative = inhibition” value was -2.75%.

As for `O=C(Nc1ccccc1)N1CCC2(CC1)CCN(C(=O)c1cnccn1)CC2`, the “activity, negative = inhibition” value is 11.4%.

For the molecule `CCOC(=O)c1c(C)c(C(=O)N2CCCCCC2)c(C)n1C`, the concentration at half-maximal activity (AC50) was 7.94 µM (active). Consider `CC(=O)OC[C@@H]1O[C@H](C/C=N\O[C@@H]2O[C@H](COC(C)=O)[C@@H](OC(C)=O)[C@H](OC(C)=O)[C@H]2OC(C)=O)C=C[C@@H]1OC(C)=O`, for which the “activity, negative = inhibition” value was -25.4% [at 11.4 µM]. The same measure, in the same setting: the same measure for `CCOc1ccc(NC(=O)c2ccc(Br)o2)c([N+](=O)[O-])c1`: 0.495% [at 2.29 µM]; for `CCN(CC)C(=O)Cn1cnc([N+](=O)[O-])n1`: -15.3%.

Consider `COC(=O)N1CCC2(CCN(C(=O)Nc3ccc(OC)cc3)CC2)CC1`, for which the “activity, negative = inhibition” value was 14.5%.

On to `O=[N+]([O-])c1ccc(S(=O)(=O)Cc2ccccc2)c2nonc12`, for which the activity, negative = inhibition is -16.7% [at 11.4 µM]. Consider `Nc1nc(-c2ccc3ccccc3c2)cc(-c2cc(-c3ccc4ccccc4c3)nc(N)n2)n1`, for which the activity, negative = inhibition was -3.3% [at 11.4 µM]. For `COc1ccc(C(=O)c2cnc3ccccc3c2-c2ccccc2)cc1`, the AC50 was 12.6 µM (active). Consider `O=C(Nc1ccccc1C(=O)O)c1ccc2ccccc2n1`, for which the “activity, negative = inhibition” value was 23%. Take `COc1cccc(C(C(=O)Nc2ccc(F)cc2)N(C(=O)Cn2nnc3ccccc32)C2CC2)c1` (stereo not drawn): the AC50 was 2.82 µM (active). On to `O=S(=O)(c1cccc2cnccc12)N1CCNCC1`, for which the AC50 was 12.6 µM (active). As for `O=C1Nc2cc(C(=O)N3CCOCC3)ccc2SC1N1CCOCC1` (stereo not drawn), the “activity, negative = inhibition” value is 17.3%. As to `NC1(C(=O)O)CC(C(=O)O)C1` (stereo not drawn), the “activity, negative = inhibition” value was -11.5%. Turning to `Cc1nc(NS(=O)(=O)c2ccccc2C)c2c3c(sc2n1)CCC3`, the AC50 was 8.91 µM (active). Take `Cc1nc(SCC(=O)Nc2c(C)n(C)n(-c3ccccc3)c2=O)nc(C)c1C`: the activity, negative = inhibition was -4.78% [at 11.4 µM].

For the molecule `CCOc1cc(CNCCO)cc(Br)c1OCc1ccccc1Cl`, the AC50 is 2 µM (active). For `CN(C)C(=O)c1ccc(-c2ccc3ncnc(N4CCNCC4)c3c2)cc1`, the “activity, negative = inhibition” value was -29.4%.

(Values after PubChem BioAssay AID1851 (National Center for Advancing Translational Sciences (NCATS), 2009).)
